Sampled rows, rich in hits. Any-hit rate of the full collection: about 21%.
Cycloheximide cs: affects cycloheximide protein synthesis inhibition readout, counter-screen; cell reporter, cycloheximide protein synthesis inhibition counterscreen; max response, %; 12% of 300,000 active; in the data active = max response mostly above about 13%, no sharp cut-off; inactive = mostly below about 14%; also: read at 38.3 µM for the half of the compounds with a filed dose; 0% is about no effect
Shiga inhibitor: blocks Shiga toxin action in Vero cells. Vero cells, Shiga toxin protein synthesis inhibition reporter. inhibition, % at 38.7 µM. 9.2% of 290,000 active; in the data active = inhibition mostly above about 28%, no sharp cut-off; inactive = mostly below about 43%; also: 0% is about no effect
Pf growth 96h: inhibits malaria parasite growth, 96 h; P. falciparum luciferase reporter growth, 96 h; Potency, µM (top dose mostly 28.7 µM), for inactives: at the top dose activity change, negative = inhibition, hits mostly inhibitors; 6.9% of 320,000 active; AID 504834; also: potency is read from the fitted curve at half-maximal effect; % is scaled to controls: 0 for no effect and ±100 for the full control effect
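Luminescence readout: decreased luciferase signal marks inhibited growth of reporter-expressing P. falciparum in infected red cells (2% hematocrit, 0.05% parasitemia final), exposed to compound two generations (96 h, 37 C, 5% CO2).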
NS1 inh: blocks influenza NS1 protein function. AID 2326. Potency, µM (doses to about 46.1 µM), for the others: top-dose activity, positive = more growth. 0.4% of 270,000 active; calls by dose curve; also: potency is read from the fitted curve at half-maximal effect; actives are rising curves; nearly all actives have a fitted effect of over 50% in size
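Recovery from NS1-induced slow growth read by OD600 in budding yeast switched to galactose assay medium (pH 6.0, -URA) at 1:100 dilution. Compound 23 nl per well; the matching strain lacking NS1 serves as control.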
Pf growth 48h: P. falciparum growth inhibition at 48 hours (one generation) | P. falciparum luciferase growth in erythrocytes, 48 h | Potency, µM (doses to about 28.7 µM), inactives show top-dose activity change, negative = inhibition, most hits filed as inhibitors | 5.9% of 310,000 active | AID 504832; also: potency is read from the fitted curve at half-maximal effect; % is scaled to controls: 0 for no effect and ±100 for the full control effect
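Growth was read as firefly luciferase luminescence after a 48 h, 37 C, 5% CO2 exposure of compounds to reporter-bearing P. falciparum cultures (0.1% parasitemia, 2% hematocrit final) in Albumax-supplemented RPMI 1640.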
SARS PLpro yeast: inhibitors of SARS-CoV papain-like protease in yeast | Potency, µM (series often up to 32.9 µM), inactives show top-dose activity, positive = growth rescue, hits mostly activators | S. cerevisiae expressing SARS-CoV PLpro, growth rescue | 0.19% of 330,000 active; calls by dose curve; also: potency is read from the fitted curve at half-maximal effect; 0% is about no effect; nearly all actives have a fitted effect of over 55% in size
The depositor's hits bear a star; ? = inconclusive; / = no result given; [ ] = remark or other dose. Unless noted, calls follow the shape of the dose curve; as a rule, active = well fitted inhibition curve with a large enough effect; inconclusive = small, poorly fitted or top-dose-only effect, or another doubt; inactive = no such curve, though single readings can be large or run the other way.

SMILES	Cycloheximide cs	Shiga inhibitor	Pf growth 96h	NS1 inh	Pf growth 48h	SARS PLpro yeast
COc1ccc2c(c1)C(C)=CC(C)(C)N2C(=O)C(C)N1C(=O)c2ccccc2C1=O (configuration not stated)	-2	-4	/	-38%	-10%	-33%
O=S(=O)(c1ccc(Br)cc1)N1CCN(c2ccccc2)CC1	-1	17	-17%	1%	10µM*	-3%
CC1(C)CC2CC(C)(CN2C(=O)COC(=O)c2ccc(Cl)cc2N)C1 (configuration not stated)	-2	-13	-14%	-5%	-7%	0%
COc1cc2cc(C(c3nnnn3C3CCCC3)N3CCc4ccccc43)c(=O)[nH]c2cc1OC (configuration not stated)	-4	16	9.3µM*	5%	?	3%
C/C(=N\NC(=O)COc1ccc([N+](=O)[O-])cc1)C(C)(C)C	-2	-11	32%	19%	-5%	-6%
CCOC(=O)CNC(=O)CSc1nc(C)cc(C)c1C#N	5	-9	/	?	/	-7%
COc1ccc(C2CC(C)(c3ccc(OC)cc3OC)Nc3ccccc3N2)c(OC)c1 (configuration not stated)	30*	63*	0%	-5%	131%	-2%
Cc1ccc(N(Cc2ccccc2)C(=O)CN2C(=O)NC3(CCCC3)C2=O)cc1	-1	2	?	1%	?	6%
COC(=O)C1=C(c2cccc(C#N)c2)C[C@@H]2CC[C@H]1N2C(=O)NCc1cc(C)oc1C(F)(F)F	/	/	?	/	12µM*	3%
Cc1ccc(Cl)c(OCC(=O)Nc2ccc3c(c2)OCCO3)c1	52*	112*	/	-6%	113%	-1%
COc1cc(/C=N/NC(=O)c2cc(-c3cccs3)nc3ccccc23)ccc1O	15	45*	?	3%	?	0%
CCOC(=O)N1CCC(Nc2c(NCCN3CCN(Cc4ccccc4)CC3)c(=O)c2=O)CC1	-3	-1	0%	-4%	-1%	0%
COc1ccc(CCN(C)C2CCCN(C(=O)Cn3cnnn3)C2)cc1OC (configuration not stated)	12*	16	-10%	15%	-6%	0%
CC(C)(C)C1CCC(=NNC(=O)C(=O)NCc2ccco2)CC1 (configuration not stated)	1	-17	13%	-2%	9%	0%
O=C(N/N=C/c1cccs1)c1cnccn1	13	32*	43%	-11%	14%	-5%
CCOc1ccc2nc(N3CCCC(C(=O)NCC4CCCO4)C3)sc2c1 (configuration not stated)	45*	75*	102%	2%	90%	-1%
Cc1cccc(C(=O)Nc2ccc(Cl)cc2C(=O)c2ccccc2)c1	4	-9	?	-11%	?	-26%
COc1ccc(Cl)cc1NC(=O)CN1C(=O)NC(Cc2c[nH]c3ccccc23)C1=O (configuration not stated)	/	/	/	/	/	1%
O=C(NNc1ccccc1[N+](=O)[O-])Nc1ccc(F)cc1	13	33*	72%	-21%	32%	-11%
CCCC(=O)Nc1ccc2c(c1)nc(CCN1CCCCC1)n2C	-1	-10	66%	5%	0%	1%
O=C(O)c1c2c(nc3ccccc13)CCCCC2	5	-5	?	14%	0%	19%
O=C(Oc1cccc(F)c1)c1ccc2c(=O)n3c(nc2c1)CCC3	/	/	4%	/	19%	6%
O=C(O)c1cnc(-c2ccccc2)nc1Sc1ccc(Cl)cc1	-2	-16	-6%	-5%	24%	-1%
